A short description of experiment [1]: ATG_NFI_CIS: Attagene CIS-FACTORIAL HepG2 Assay for human Nuclear Factor I (NFI) (AID 2282989). As to conditions: HepG2 cis-regulatory reporter, NFI response element transcription; actives raise or lower the signal. Summed up:
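Reporter transcription driven by endogenous transcription factors in HepG2 cells; 24 h treatment. Quantitation by labelled RT-PCR fragments on capillary electrophoresis, gain- or loss-of-signal relative to DMSO.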

Experiment [2] addresses Myc proto-oncogene protein (Homo sapiens) (UniProt P01106). The experiment is described as follows: ATG_Myc_CIS: Attagene CIS-FACTORIAL HepG2 Assay for human Myelocytomatosis (Myc) Proto-Oncogene Transcription Factor (AID 2282990). As to conditions: HepG2, Attagene cis-reporter transcription factor activity; actives raise or lower the signal. Summed up: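 Cells of the HepG2 human liver line bear multiple cis-driven reporter transcription units. Reporter mRNA after 24 h exposure is reverse-transcribed, amplified, labelled and resolved by capillary electrophoresis, with gain- or loss-of-signal fitting relative to DMSO.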

Experiment [3] is described as follows: ATG_NF_kB_CIS: Attagene CIS-FACTORIAL HepG2 Assay for human Nuclear Factor Kappa B (NF-kB) (AID 2282991). Conditions: HepG2 Attagene cis-factorial NF-kB reporter mRNA; actives raise or lower the signal. The essentials: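 HepG2, transient multi-reporter transfection, cis promoter elements (endogenous TFs). 24 h exposure. Total RNA → RT → PCR → 6-FAM label → HpaI → CE. Gain/loss vs DMSO.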

A short description of experiment [4]: ATG_NRF2_ARE_CIS: Attagene CIS-FACTORIAL HepG2 Assay for human Nuclear Factor Erythroid 2 Related Factor 2 (NFR2) response to Antioxidant Response Elements (ARE) (AID 2282992).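 As to AC50: reporter mRNA level measured by RT-PCR and capillary electrophoresis fluorescence.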 As to conditions: HepG2 Attagene ARE/NRF2 reporter, transcription factor activity; actives raise or lower the signal. The essentials: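 Transient MRTU transfection of HepG2; 24 h compound exposure; TriZol RNA, RT with oligo(dT), PCR, 6-FAM primer extension, HpaI cut, CE. Bidirectional fit vs DMSO.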

Experiment [5] in a line: ATG_Oct_MLP_CIS: Attagene CIS-FACTORIAL HepG2 Assay for human Octamer-Binding Transcription Factor (Oct) (AID 2282993). As to conditions: HepG2 Attagene cis-factorial Oct reporter, mRNA; actives raise or lower the signal. Summed up:
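Transfected HepG2 cells, 24 h treatment. Reporter mRNA quantified by RT-PCR–capillary electrophoresis; bidirectional fitting against DMSO.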

Experiment [6] deals with Cellular tumor antigen p53 (Homo sapiens) (UniProt P04637). The experiment is described as follows: ATG_p53_CIS: Attagene CIS-FACTORIAL HepG2 Assay for human p53 Transcription Factor (AID 2282994). Conditions: HepG2 p53 cis-element reporter, Attagene mRNA; actives raise or lower the signal. Summed up:
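HepG2, transient MRTU transfection (cis promoter elements, endogenous TFs); 24 h dosing; RNA isolation, RT-PCR, 6-FAM primer extension, HpaI digest, CE fluorescence; bidirectional fit vs DMSO.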

Experiment [7] is described as follows: BSK_3C_TissueFactor: BioMAP Diversity Plus: 3C Assay for Tissue Factor Biomarker Activity (AID 2282997). As to conditions: BioMAP 3C HUVEC, tissue factor biomarker readout; actives raise or lower the signal. Summed up:
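HUVEC were treated 24 h, then surface tissue factor measured by ELISA and fitted bidirectionally against DMSO. Parallel SRB total-protein staining assessed overt cytotoxicity at the same time point.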

Experiment [8] can be described thus: BSK_3C_uPAR: BioMAP Diversity Plus: 3C Assay for Urokinase-type plasminogen activator receptor (uPAR) Biomarker Activity (AID 2282998). As to conditions: BioMAP 3C HUVEC, uPAR biomarker ELISA; actives raise or lower the signal. Summed up: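 Readout: ELISA for surface uPAR. System: human umbilical vein endothelial primary cells, 24 h after chemical exposure. Analysis: bidirectional fit, DMSO baseline.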

Experiment [9] is described as follows: BSK_4H_Eotaxin3: BioMAP Diversity Plus: 4H Assay for Eotaxin 3 Biomarker Activity (AID 2283000).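 As to outcome: CCL26 protein level quantified by ELISA in parallel with SRB cytotoxicity check.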 Conditions: primary human endothelial cells (HUVEC); actives raise or lower the signal. The essentials:
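Eotaxin-3 (CCL26) levels were measured by ELISA in HUVEC primary cultures 24 h post-dosing. Gain or loss of signal was fitted in both directions, with DMSO serving as baseline and negative control.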

Read-out in experiment [10]: Intercellular Adhesion Molecule 1 (ICAM1), ICAM1 (gene 3383)
The experiment is described as follows: BSK_3C_ICAM1: BioMAP Diversity Plus: 3C Assay for Intercellular Adhesion Molecule 1 (ICAM1) Biomarker Activity (AID 2283003). As to conditions: primary human endothelial cells (HUVEC); actives raise or lower the signal. The essentials: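 Human vascular endothelial primary cells, 3C conditions, 24 h treatment. ICAM-1 by ELISA.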

Experiment [11] is described as follows: BSK_3C_Proliferation: Cell Proliferation Assessment in the BioMAP Diversity Plus: 3C Assay (AID 2283006).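 As to AC50: potency may reflect either rise or fall in cell number versus DMSO.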 Conditions: primary human endothelial cells (HUVEC). Summed up:
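Proliferation of human vascular endothelial primary cells after 48 h dosing, quantified as SRB-stained protein at 560 nm relative to DMSO.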

The target in experiment [12] is Peroxisome proliferator-activated receptor gamma (Homo sapiens) (UniProt P37231). The experiment can be described thus: ATG_PPARg_TRANS: Attagene TRANS-FACTORIAL HepG2 Assay for human Peroxisome Proliferator-activated Receptor-gamma (PPARg) (AID 2283007; active = hit-call score of the fitted dose curve at least 0.9, where 1 is the maximum). Summed up:
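Multiplexed reporter transcription units in HepG2, 24 h dosing, reporter transcripts quantified by fluorescent RT-PCR and capillary electrophoresis. Increase over DMSO scored.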

The target of experiment [13] is Nuclear receptor subfamily 1 group I member 2 (Homo sapiens) (UniProt O75469). The experiment can be described thus: ATG_PXR_TRANS: Attagene TRANS-FACTORIAL HepG2 Assay for human Pregnane X Receptor (PXR) (AID 2283008; active = hit-call score of the fitted dose curve at least 0.9, where 1 is the maximum). Summed up: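 Read-out is fluorescence of labelled reporter cDNA fragments separated by capillary electrophoresis after RT-PCR and HpaI digestion. Source: HepG2 cells carrying PXR-GAL4/UAS reporter constructs, treated 24 h; activity fitted upward relative to DMSO.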

Experiment [14] addresses human RAR-related Orphan Receptor beta (RORb), RORB (gene 6096) (UniProt Q92753). The experiment can be described thus: ATG_RORb_TRANS: Attagene TRANS-FACTORIAL HepG2 Assay for human RAR-related Orphan Receptor beta (RORb) (AID 2283010; active = hit-call score of the fitted dose curve at least 0.9, where 1 is the maximum). Summed up: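 In this TRANS-format test, human HepG2 cells express chimeric NR-Gal4 fusion proteins driving GAL4-UAS reporters. After 24 h dosing, reporter transcripts are measured by fluorescent RT-PCR/capillary electrophoresis, with DMSO as negative control.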

For experiment [15], the target named is human Peroxisome Proliferator-activated Receptor alpha (PPARa), PPARA (gene 5465) (UniProt Q07869). The experiment can be described thus: ATG_PPARa_TRANS: Attagene TRANS-FACTORIAL HepG2 Assay for human Peroxisome Proliferator-activated Receptor alpha (PPARa) (AID 2283001; active = hit-call score of the fitted dose curve at least 0.9, where 1 is the maximum;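 as to AC50: potency for gain of reporter signal over DMSO so agonist or activator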). Summed up: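 Reporter transcripts from GAL4-UAS units in transfected HepG2 were quantified 24 h after dosing. Detection used reverse transcription, PCR, fluorescent primer extension and capillary electrophoresis, with DMSO as baseline.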

Experiment [16] deals with human Peroxisome Proliferator-activated Receptor delta (PPARd), PPARD (gene 5467) (UniProt Q03181). The experiment is described as follows: ATG_PPARd_TRANS: Attagene TRANS-FACTORIAL HepG2 Assay for human Peroxisome Proliferator-activated Receptor delta (PPARd) (AID 2283002; active = hit-call score of the fitted dose curve at least 0.9, where 1 is the maximum). Summed up:
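Cell-based TRANS reporter: HepG2, transient MRTU transfection, 24 h exposure. Readout = reporter mRNA (RT-PCR/CE, 6-FAM). Gain-of-signal fit vs DMSO control.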

Experiment [17] concerns the target human Retinoic Acid Receptor beta (RARb), RARB (gene 5915) (UniProt P10826). The experiment can be described thus: ATG_RARb_TRANS: Attagene TRANS-FACTORIAL HepG2 Assay for human Retinoic Acid Receptor beta (AID 2283004; active = hit-call score of the fitted dose curve at least 0.9, where 1 is the maximum). Summed up: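 HepG2 cells were transiently transfected with GAL4-UAS reporter units that report activity of exogenous chimeric NR-Gal4 proteins, then exposed to compound for 24 h. Reporter mRNA was quantified by RT-PCR with capillary electrophoresis fluorescence, as gain of signal over DMSO.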

The target in experiment [18] is Retinoic acid receptor alpha (Homo sapiens) (UniProt P10276). The experiment is described as follows: ATG_RARa_TRANS: Attagene TRANS-FACTORIAL HepG2 Assay for human Retinoic Acid Receptor alpha (RARa) (AID 2283005; active = hit-call score of the fitted dose curve at least 0.9, where 1 is the maximum). Summed up: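 Reporter transcripts, measured by RT-PCR with fluorescent labeling and capillary electrophoresis after 24 h dosing, reflect activity of an exogenous human RARa–GAL4 fusion in transiently transfected HepG2. Fitted for increase relative to DMSO.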

Experiment [19] has as its target human Retinoic Acid Receptor gamma (RARg), RARG (gene 5916) (UniProt P13631). The experiment can be described thus: ATG_RARg_TRANS: Attagene TRANS-FACTORIAL HepG2 Assay for human Retinoic Acid Receptor gamma (RARg) (AID 2283009; active = hit-call score of the fitted dose curve at least 0.9, where 1 is the maximum). The essentials:
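HepG2, RARg-GAL4 TRANS system, 24 h exposure; reporter mRNA by RT-PCR + CE fluorescence; increase over DMSO.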

Experiment [20] is described as follows: BSK_3C_VCAM1: BioMAP Diversity Plus: 3C Assay for Vascular cell adhesion molecule 1 (VCAM1) Biomarker Activity (AID 2282999). As to conditions: BioMAP 3C HUVEC, VCAM1 ELISA, cytokine-stimulated; actives raise or lower the signal. Summed up: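 Endothelial cells from human umbilical vein are treated with test chemical. At 24 h, VCAM-1 is measured by ELISA, and responses in either direction are fitted relative to DMSO.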
Background: ELISA stands for enzyme-linked immunosorbent assay.

Each structure is given as a SMILES string. Values joined by “and” are separate entries in the source; they are usually repeats but may differ in a detail not shown here. Equal values may be shown once. Inconclusive results are not listed. Where a structure was tested more than once in an assay, its records may differ in their call. Active and inactive are the calls of the source. The calls were made as follows, unless noted: active = hit-call score of the fitted dose curve at least 0.9, where 1 is the maximum; inactive = score below 0.9.

Sequence of human Retinoic Acid Receptor beta (RARb), RARB (gene 5915) (P10826 whole entry, looked up, the tested form may be a part): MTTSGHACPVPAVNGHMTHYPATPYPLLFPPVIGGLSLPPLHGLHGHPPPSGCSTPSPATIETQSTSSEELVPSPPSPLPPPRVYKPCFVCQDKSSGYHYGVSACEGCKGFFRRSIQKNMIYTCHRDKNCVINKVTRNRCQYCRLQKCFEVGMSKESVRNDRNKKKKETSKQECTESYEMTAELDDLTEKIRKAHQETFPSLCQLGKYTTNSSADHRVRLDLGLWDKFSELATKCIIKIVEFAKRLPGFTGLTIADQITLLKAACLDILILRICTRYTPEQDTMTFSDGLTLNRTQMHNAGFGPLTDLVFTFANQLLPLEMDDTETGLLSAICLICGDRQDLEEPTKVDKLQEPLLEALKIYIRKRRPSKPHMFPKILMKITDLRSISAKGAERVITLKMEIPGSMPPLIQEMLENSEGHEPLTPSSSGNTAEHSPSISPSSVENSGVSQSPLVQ
Sequence of Retinoic acid receptor alpha (Homo sapiens) (P10276 whole entry, looked up, the tested form may be a part): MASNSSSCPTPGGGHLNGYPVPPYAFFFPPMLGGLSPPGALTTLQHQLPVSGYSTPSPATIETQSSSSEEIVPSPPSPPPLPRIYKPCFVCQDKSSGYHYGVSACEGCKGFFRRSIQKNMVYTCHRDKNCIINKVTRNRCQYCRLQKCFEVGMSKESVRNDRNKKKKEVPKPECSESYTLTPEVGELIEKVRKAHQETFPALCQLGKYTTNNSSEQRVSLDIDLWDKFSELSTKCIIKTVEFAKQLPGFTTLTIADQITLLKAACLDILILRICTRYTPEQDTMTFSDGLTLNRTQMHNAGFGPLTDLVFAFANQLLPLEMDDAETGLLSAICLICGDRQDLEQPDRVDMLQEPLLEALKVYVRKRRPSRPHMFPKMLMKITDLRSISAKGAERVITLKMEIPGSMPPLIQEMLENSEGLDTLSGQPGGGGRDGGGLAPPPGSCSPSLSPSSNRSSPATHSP
Sequence of human Peroxisome Proliferator-activated Receptor alpha (PPARa), PPARA (gene 5465) (Q07869 whole entry, looked up, the tested form may be a part): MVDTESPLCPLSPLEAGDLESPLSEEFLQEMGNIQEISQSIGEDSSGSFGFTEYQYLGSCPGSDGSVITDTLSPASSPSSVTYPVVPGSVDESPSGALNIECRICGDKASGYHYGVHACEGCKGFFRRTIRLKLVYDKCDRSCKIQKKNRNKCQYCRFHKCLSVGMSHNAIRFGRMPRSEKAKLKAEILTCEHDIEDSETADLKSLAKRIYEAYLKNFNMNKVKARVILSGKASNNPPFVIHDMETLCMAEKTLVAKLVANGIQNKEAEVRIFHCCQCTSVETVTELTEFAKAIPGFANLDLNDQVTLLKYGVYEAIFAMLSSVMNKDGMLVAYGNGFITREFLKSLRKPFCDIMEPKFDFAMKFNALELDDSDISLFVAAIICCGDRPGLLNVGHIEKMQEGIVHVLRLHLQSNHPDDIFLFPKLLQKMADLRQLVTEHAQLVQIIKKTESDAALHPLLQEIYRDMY
Sequence of Peroxisome proliferator-activated receptor gamma (Homo sapiens) (P37231 whole entry, looked up): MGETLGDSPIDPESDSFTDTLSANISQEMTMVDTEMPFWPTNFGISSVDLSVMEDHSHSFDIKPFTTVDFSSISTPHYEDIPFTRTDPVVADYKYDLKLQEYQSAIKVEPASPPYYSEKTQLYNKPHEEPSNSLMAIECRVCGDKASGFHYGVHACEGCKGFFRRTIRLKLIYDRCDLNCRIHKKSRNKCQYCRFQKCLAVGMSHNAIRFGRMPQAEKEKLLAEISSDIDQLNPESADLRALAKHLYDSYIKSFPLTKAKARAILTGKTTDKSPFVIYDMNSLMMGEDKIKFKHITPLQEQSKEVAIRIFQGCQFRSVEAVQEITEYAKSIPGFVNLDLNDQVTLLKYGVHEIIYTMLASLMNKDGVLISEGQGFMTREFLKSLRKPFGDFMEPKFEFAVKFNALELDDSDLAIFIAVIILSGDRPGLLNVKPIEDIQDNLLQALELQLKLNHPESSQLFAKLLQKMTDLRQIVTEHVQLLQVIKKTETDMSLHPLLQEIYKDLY
Sequence of Myc proto-oncogene protein (Homo sapiens) (P01106 whole entry, looked up): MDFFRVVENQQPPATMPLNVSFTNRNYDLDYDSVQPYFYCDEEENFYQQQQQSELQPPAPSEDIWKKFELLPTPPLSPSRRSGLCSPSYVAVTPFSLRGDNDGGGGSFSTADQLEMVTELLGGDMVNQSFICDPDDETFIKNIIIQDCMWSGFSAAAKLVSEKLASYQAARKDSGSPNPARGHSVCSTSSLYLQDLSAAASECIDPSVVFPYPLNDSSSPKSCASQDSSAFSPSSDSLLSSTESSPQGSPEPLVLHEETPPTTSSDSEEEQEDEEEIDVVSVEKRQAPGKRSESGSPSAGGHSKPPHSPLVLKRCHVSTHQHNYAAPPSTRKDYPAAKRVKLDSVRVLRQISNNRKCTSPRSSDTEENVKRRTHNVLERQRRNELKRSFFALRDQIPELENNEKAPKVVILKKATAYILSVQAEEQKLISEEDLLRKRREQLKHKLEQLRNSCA
Sequence of Nuclear receptor subfamily 1 group I member 2 (Homo sapiens) (O75469 whole entry, looked up, the tested form may be a part): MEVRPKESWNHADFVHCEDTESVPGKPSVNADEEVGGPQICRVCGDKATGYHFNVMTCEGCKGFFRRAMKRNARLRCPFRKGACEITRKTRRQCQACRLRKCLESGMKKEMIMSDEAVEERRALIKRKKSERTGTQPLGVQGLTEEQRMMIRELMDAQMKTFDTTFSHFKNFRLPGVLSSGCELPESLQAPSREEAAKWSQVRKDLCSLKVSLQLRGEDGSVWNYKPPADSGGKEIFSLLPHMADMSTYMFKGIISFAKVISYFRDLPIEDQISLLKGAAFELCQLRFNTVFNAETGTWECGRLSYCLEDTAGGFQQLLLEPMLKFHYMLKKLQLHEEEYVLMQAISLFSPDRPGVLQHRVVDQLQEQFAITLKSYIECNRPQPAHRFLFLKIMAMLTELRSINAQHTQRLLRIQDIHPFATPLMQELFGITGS
Sequence of human Retinoic Acid Receptor gamma (RARg), RARG (gene 5916) (P13631 whole entry, looked up, the tested form may be a part): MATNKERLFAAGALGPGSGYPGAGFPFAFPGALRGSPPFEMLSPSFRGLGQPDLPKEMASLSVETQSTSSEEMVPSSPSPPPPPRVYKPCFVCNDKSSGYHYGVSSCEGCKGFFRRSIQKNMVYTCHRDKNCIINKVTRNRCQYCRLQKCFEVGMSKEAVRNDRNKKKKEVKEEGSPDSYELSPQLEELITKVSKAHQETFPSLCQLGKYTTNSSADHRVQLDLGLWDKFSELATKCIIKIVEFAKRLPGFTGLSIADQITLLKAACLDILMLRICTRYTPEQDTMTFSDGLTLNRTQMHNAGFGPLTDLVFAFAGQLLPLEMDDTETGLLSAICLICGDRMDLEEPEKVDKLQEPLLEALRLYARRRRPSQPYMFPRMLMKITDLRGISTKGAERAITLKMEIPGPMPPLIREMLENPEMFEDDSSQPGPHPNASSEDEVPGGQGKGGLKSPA
Sequence of human Peroxisome Proliferator-activated Receptor delta (PPARd), PPARD (gene 5467) (Q03181 whole entry, looked up): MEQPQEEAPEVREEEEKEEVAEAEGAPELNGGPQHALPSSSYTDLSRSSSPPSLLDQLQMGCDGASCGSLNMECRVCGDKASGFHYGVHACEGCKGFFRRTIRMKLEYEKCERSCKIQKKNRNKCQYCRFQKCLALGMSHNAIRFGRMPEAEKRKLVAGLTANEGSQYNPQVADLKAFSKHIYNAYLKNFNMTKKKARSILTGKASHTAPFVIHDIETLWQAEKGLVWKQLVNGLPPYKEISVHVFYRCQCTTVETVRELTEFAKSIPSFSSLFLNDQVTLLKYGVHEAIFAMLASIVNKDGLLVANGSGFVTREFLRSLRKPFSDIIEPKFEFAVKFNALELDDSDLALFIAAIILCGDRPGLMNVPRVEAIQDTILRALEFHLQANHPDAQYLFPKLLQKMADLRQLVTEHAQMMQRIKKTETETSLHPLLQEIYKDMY
Sequence of Cellular tumor antigen p53 (Homo sapiens) (P04637 whole entry, looked up): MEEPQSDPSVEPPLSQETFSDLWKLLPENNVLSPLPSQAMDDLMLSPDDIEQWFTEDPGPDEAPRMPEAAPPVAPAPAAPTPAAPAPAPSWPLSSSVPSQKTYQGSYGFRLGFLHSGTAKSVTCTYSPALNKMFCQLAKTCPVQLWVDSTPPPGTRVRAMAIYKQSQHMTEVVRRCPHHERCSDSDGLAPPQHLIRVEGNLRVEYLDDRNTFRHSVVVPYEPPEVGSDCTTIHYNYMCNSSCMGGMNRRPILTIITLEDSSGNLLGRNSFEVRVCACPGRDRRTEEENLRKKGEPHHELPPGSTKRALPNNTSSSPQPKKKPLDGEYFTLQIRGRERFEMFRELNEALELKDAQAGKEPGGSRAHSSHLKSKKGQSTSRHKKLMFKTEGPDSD
Sequence of human RAR-related Orphan Receptor beta (RORb), RORB (gene 6096) (Q92753 whole entry, looked up, the tested form may be a part): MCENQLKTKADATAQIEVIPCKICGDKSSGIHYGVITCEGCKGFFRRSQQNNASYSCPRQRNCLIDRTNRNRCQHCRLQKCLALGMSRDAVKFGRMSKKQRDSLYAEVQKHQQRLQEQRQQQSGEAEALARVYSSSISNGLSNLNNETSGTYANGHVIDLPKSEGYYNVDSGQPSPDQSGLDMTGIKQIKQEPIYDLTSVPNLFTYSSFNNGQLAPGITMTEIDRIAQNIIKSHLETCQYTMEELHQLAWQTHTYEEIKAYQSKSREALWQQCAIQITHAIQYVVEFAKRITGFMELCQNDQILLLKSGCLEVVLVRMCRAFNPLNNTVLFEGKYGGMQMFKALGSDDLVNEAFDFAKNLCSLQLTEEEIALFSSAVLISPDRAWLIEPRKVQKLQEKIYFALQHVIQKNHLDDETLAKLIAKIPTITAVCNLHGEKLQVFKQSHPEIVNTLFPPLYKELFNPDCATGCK

For the molecule `Cc1ccc(C(=O)c2ccccc2)cc1`, the molecule was classed as inactive in experiment [1], in [2], in experiment [3], in [5], in experiment [6] and in experiment [8]. The outcome in [10] and in experiment [14] was inactive. The AC50 (as a rule, the concentration at which the activity in the assay is half-maximal) in experiment [4] is 28 µM (active); in [7], 11.3 µM (active); in experiment [9], 28.4 µM (active); in experiment [11] it was 32.1 µM (active); in experiment [12], 100 µM (active); in [13], 19.9 µM (active).
For `Oc1cc2ccccc2cc1O`, the molecule was classed as inactive in experiment [1], in experiment [2], in experiment [3], in [5], in experiment [6] and in experiment [7]. Moreover, the outcome in experiment [8], in experiment [9], in [16], in experiment [10], in [17] and in [18] was inactive. Also, the result in [11], in experiment [12], in [13], in [19] and in [14] was inactive. For the same molecule, the AC50 in experiment [4] is 100 µM (active); in experiment [15] it was 42.8 µM (active).
`O=C(O)C(F)(F)OC(F)(F)C(F)(F)OC(F)(F)C(F)(F)OC(F)(F)C(F)(F)C(F)(F)C(F)(F)F`: the AC50 in experiment [1] is 80.8 µM (active); in experiment [3], 27.5 µM (active); in experiment [4], 4.04 µM (active); in experiment [5] it was 34 µM (active) and 29.7 µM (active); in experiment [6], 27.4 µM (active); in experiment [7], 22.3 µM (active) and 27.7 µM (active). The half-maximal activity concentration (AC50) in experiment [8] was 21.3 µM (active) and 23 µM (active); in [20], 52.2 µM (active) and 50.4 µM (active); in [9], 45.5 µM (active) and 51.6 µM (active); in [10], 45.4 µM (active) and 53.1 µM (active); in [11], 18 µM (active) and 18.4 µM (active); in [12], 13.1 µM (active) and 19.1 µM (active). The concentration at half-maximal activity (AC50) in experiment [13] is 16.5 µM (active) and 19.4 µM (active). For the same molecule, the outcome in [1], in [3], in [4], in [6], in [16] and in [17] was inactive. In addition, the call in experiment [18], in experiment [19] and in [14] was inactive.
As for `O=C(F)C(F)(F)C(F)(F)C(F)(F)C(F)F`, the outcome in experiment [1], in [2], in experiment [3], in experiment [4], in [5] and in experiment [6] was inactive. Moreover, the call in experiment [16], in [17], in [12] and in experiment [13] was inactive.
For the molecule `C=CC(=C)CC/C=C(\C)CCC=C(C)C`, the molecule was called inactive in [1], in experiment [2], in experiment [3], in [5], in experiment [6] and in experiment [7]. Further, the outcome in experiment [8], in experiment [9], in experiment [16], in [10], in experiment [17] and in experiment [18] was inactive. Moreover, the outcome in [11] and in [14] was inactive. For the same molecule, the AC50 in experiment [4] is 19 µM (active); in [13] it was 6.93 µM (active).
Consider `Nc1ccc(O)c(C(=O)O)c1`, for which the result in experiment [1], in experiment [2], in experiment [3], in experiment [4], in experiment [5] and in experiment [6] was inactive. In addition, the outcome in experiment [15], in experiment [16], in experiment [17], in [12], in experiment [13] and in experiment [19] was inactive. In [14], the call was inactive.
For the molecule `Cc1ccc2ccc3ccc(C)cc3c2c1`, the call in [1], in experiment [2], in experiment [3], in experiment [5], in [6] and in experiment [15] was inactive. Also, the molecule was called inactive in experiment [16], in experiment [17], in [12] and in [14]. Also, the AC50 is 61.3 µM (active) in experiment [4] and 14.4 µM (active) in [13].

(Values after PubChem BioAssay (EPA / NIEHS).)
